Source: PubChem
Rows were chosen to be rich in hits. Some 19% of all compounds tested hit in one or more screens of this group.
IL-1B inflam inh: inhibitors of inflammasome signaling (IL-1 beta secretion); THP-1 LPS/ATP IL-1B secretion, AlphaLISA, 16 h; hits give low values; activity change, % at 57.5 µM; 4.7% of 360,000 active; in the data active = activity change below about -50%; inconclusive = mostly about -30% to -49%
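Secreted IL-1B measured by AlphaLISA bead assay after 16 h compound exposure of THP-1 cells; compounds (final up to 57.5 uM) added 1 h before LPS (250 ng/mL) and ATP (1.25 mM) stimulation; lower signal means less secretion.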
ELG1 repair inh: blocks ELG1-dependent DNA repair in HEK293T cells. HEK293T ELG1-luciferase reporter, luminescence, 16 h; DNA damage induced by 5-fluorouridine. Potency, µM (doses to about 46.1 µM), usual class: inhibitors. 2.3% of 330,000 active. AID 504467; note: nearly all actives have a fitted effect of over 55% in size
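Overnight (16 hr) co-exposure of 2,000 cells/well to 5-fluorouridine and compound at 37 °C preceded detection. Luciferase was quantified via ONE-Glo luminescence; loss of signal denotes inhibition.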
DT40 TDP1 CPT: growth inhibition of DT40 Tdp1-/-;hTDP1 cells with camptothecin (screen for TDP1 inhibitors); chicken DT40 Tdp1-/-;hTDP1 cells + 20 nM CPT, ATP luminescence, 48 h; Potency, µM (doses to about 46.2 µM), most hits filed as inhibitors; 12% of 420,000 active; AID 686979; note: nearly all actives have a fitted effect of over 55% in size
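Cell growth measured by CellTiter-Glo luminescence after a minimum 48 h, 37 C compound exposure with 20 nM CPT in Tdp1-knockout DT40 cells stably expressing hTDP1, seeded 400/well; qHTS titration format.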
Giardia kill: Giardia lamblia killing. Giardia lamblia trophozoite viability. activity change, % at 7.66 µM, hits read low. 0.15% of 340,000 active. AID 540267; in the data active = activity change below about -80%; inconclusive = between about -30% and that limit;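 note: parasites exposed to compound for two days anaerobically before the ATP read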
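Compounds were tested on trophozoites seeded at 100 cells/well and held 48 hrs at 37 deg C anaerobically. An ATP-based luminescent kit measured the remaining live cells.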
TDP1 inh: inhibitors of human tyrosyl-DNA phosphodiesterase TDP1; Q9NUW8; recombinant TDP1, AlphaScreen DNA substrate cleavage; Potency, µM (titrated, usually from 130 µM), most hits filed as inhibitors; 0.28% of 350,000 active; AID 485290; note: nearly all actives have a fitted effect of over 40% in size
Target sequence (Q9NUW8 whole entry, looked up): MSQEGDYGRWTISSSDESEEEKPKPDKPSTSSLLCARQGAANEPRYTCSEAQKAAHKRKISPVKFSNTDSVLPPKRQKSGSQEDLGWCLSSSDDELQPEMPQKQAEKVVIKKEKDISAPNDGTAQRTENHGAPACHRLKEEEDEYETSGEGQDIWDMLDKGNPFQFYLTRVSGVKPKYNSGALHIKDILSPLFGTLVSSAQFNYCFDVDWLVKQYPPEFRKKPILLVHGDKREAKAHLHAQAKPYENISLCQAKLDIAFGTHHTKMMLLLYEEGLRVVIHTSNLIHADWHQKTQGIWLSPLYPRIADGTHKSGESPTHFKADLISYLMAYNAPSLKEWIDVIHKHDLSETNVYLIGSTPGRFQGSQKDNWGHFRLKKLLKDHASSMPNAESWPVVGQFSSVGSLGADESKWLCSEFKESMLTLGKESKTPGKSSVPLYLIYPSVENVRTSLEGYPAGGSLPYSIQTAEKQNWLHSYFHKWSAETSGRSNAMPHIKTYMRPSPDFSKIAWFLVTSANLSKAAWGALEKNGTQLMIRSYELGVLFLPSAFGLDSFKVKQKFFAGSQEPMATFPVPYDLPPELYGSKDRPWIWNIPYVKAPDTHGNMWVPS
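Enzyme-compound mixtures sat 15 min at room temperature, followed by a 5 min reaction with 15 nM final substrate and 10 min with AlphaScreen beads. Recombinant human Tdp1 was used at 1 nM final.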
TDP1 cell noCPT: qHTS for Inhibitors of human tyrosyl-DNA phosphodiesterase 1 (TDP1): qHTS in cells in absence of CPT | DT40 Tdp1-/- hTDP1 cells, no CPT, ATP luminescence, 48 h | 15% of 420,000 active | AID 686978, 2013 | Potency, µM (titrated, usually from 46.2 µM), hits mostly inhibitors; note: nearly all actives have a fitted effect of over 55% in size
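Seeded 400 DT40-hTDP1 cells/well (vehicle DMSO, no 20 nM CPT); pinned compounds; ≥48 hr at 37 °C; CellTiter-Glo luminescence as viability measure.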
Numbers stand for hits; [ ] = another dose, or the depositor's remark. Unless noted, calls come from the whole dose curve; as a rule, active = well fitted curve in the direction sought with a large enough effect; inconclusive = small, poorly fitted or top-dose-only effect, or another doubt; inactive = no such curve, though single readings can be large; an effect the other way counts as inactive or inconclusive.

For CCc1c(C)c(C#N)c2nc3ccccc3n2c1Nc1cccc(C(F)(F)F)c1 the results were DT40 TDP1 CPT 16.4µM, TDP1 inh inactive and TDP1 cell noCPT 16.4µM.
For COc1cccc(COC(=O)C2CCN(S(=O)(=O)c3ccc(F)cc3)CC2)c1OC the results were IL-1B inflam inh inactive, ELG1 repair inh inactive, DT40 TDP1 CPT inactive, Giardia kill inactive, TDP1 inh inactive and TDP1 cell noCPT inactive.
Screening C[C@H](NC(=O)C[C@@H]1CC[C@H]2[C@@H](COC[C@H](O)CN2Cc2ccc(C(F)(F)F)cc2)O1)c1ccccc1 returned IL-1B inflam inh inactive, DT40 TDP1 CPT 18µM and TDP1 cell noCPT 21µM.
CC[C@@]1([C@@H]2O[C@@H]([C@H]3O[C@@](O)(CO)[C@H](C)C[C@@H]3C)C[C@@H]2C)CC[C@@H]([C@]2(C)CCC3(C[C@H](O)[C@@H](C)[C@@H]([C@@H](C)[C@@H](OC)[C@H](C)C(=O)O)O3)O2)O1 (stereo partly specified) was read as TDP1 inh inactive.
CC(=O)N1CCCc2cc(S(=O)(=O)N3CCN(c4ccccc4F)CC3)ccc21 was read as DT40 TDP1 CPT 21µM, TDP1 inh inactive and TDP1 cell noCPT 21µM.
Screening COC(=O)c1ccc2nc(-c3cccc(Br)c3)c(Cc3ccccc3)n2c1 returned IL-1B inflam inh inactive, DT40 TDP1 CPT inconclusive and TDP1 cell noCPT 23.1µM.
CCCC1CC(C(=O)N[C@H](C(C)O)C2OC(SC)[C@@H](O)C(O)C2O)N(C)C1 (stereo partly specified) was read as DT40 TDP1 CPT inactive, TDP1 inh inactive and TDP1 cell noCPT inactive.
`Cn1c(=O)c2c(nc(NCCc3ccccc3)n2Cc2ccc(F)cc2)n(C)c1=O` gave IL-1B inflam inh inactive, ELG1 repair inh 12µM, DT40 TDP1 CPT 3.7µM, Giardia kill inactive, TDP1 inh inactive and TDP1 cell noCPT 5.2µM.
Screening COc1cc2c(cc1OC)C(c1cccc([N+](=O)[O-])c1)N(C(=O)c1ccccc1C(=O)O)CC2 (stereo unspecified) returned IL-1B inflam inh -57.9, ELG1 repair inh inactive, DT40 TDP1 CPT inactive, Giardia kill inactive, TDP1 inh inactive and TDP1 cell noCPT inactive.
For CCCC(=O)N1CCC1(C)C(=O)Nc1ccc(C)c(C)c1 (stereo unspecified) the results were IL-1B inflam inh inactive, DT40 TDP1 CPT inconclusive and TDP1 cell noCPT inconclusive.
For Cc1ccc(-c2nc(S(=O)(=O)c3ccc(C)cc3)c(SCC(=O)NC3CCCCC3)o2)cc1 the results were DT40 TDP1 CPT inactive, TDP1 inh inactive and TDP1 cell noCPT inactive.
Screening O=C(CNCCc1ccc(Cl)cc1Cl)NCc1ccco1 returned IL-1B inflam inh inactive, ELG1 repair inh inactive, DT40 TDP1 CPT inactive, Giardia kill inactive, TDP1 inh inactive and TDP1 cell noCPT inactive.
O=C(NCCCN1CCCC1=O)c1ccc2c(=O)n(Cc3ccco3)c(=S)[nH]c2c1 was read as IL-1B inflam inh inactive, ELG1 repair inh inactive, DT40 TDP1 CPT 16µM, Giardia kill inactive, TDP1 inh inactive and TDP1 cell noCPT inconclusive.
COc1ccc(NC(=O)c2ccc(Cl)c(S(=O)(=O)NCC3CCCO3)c2)c(OC)c1 (stereo unspecified) was read as IL-1B inflam inh inactive, ELG1 repair inh inactive, DT40 TDP1 CPT inactive, Giardia kill inactive, TDP1 inh inactive and TDP1 cell noCPT inactive.
Screening COc1ccc(C(=O)/C=C/c2ccc(OCc3ccccc3)cc2)cc1CSCC(=O)O returned IL-1B inflam inh inactive, ELG1 repair inh inactive, DT40 TDP1 CPT inactive, Giardia kill inactive, TDP1 inh inactive and TDP1 cell noCPT inactive.
For Cc1ccc(N=Nc2c(N)nn3c(C)cc(C)nc23)cc1 the results were IL-1B inflam inh inactive, ELG1 repair inh inactive, DT40 TDP1 CPT inconclusive, Giardia kill inactive, TDP1 inh inactive and TDP1 cell noCPT 23µM.
CCN(CC)c1ccc(NC(=O)c2sc3nc4c(cc3c2N)CN(C)CC4)cc1 was read as DT40 TDP1 CPT inconclusive, TDP1 inh inactive and TDP1 cell noCPT 16.4µM.
`COc1ccc(-n2c(=O)c3sc4ccccc4c3n(CC(=O)NCc3ccccc3)c2=O)cc1` gave DT40 TDP1 CPT inconclusive, TDP1 inh inactive and TDP1 cell noCPT inconclusive.
COc1cccc2cc(C(=O)NCc3ccc(Cl)cc3)c(=N)oc12 was read as IL-1B inflam inh -91, ELG1 repair inh inactive, DT40 TDP1 CPT 23µM, Giardia kill inactive, TDP1 inh inactive and TDP1 cell noCPT inconclusive.
`COc1ccc(Cc2c(-c3cccc(Br)c3)nc3c(C)cc(Br)cn23)c(C)c1` gave IL-1B inflam inh inactive, DT40 TDP1 CPT inconclusive and TDP1 cell noCPT inconclusive.
O=C(CCCOc1ccccc1)N1CCN(S(=O)(=O)c2cccs2)CC1 was read as IL-1B inflam inh inactive, ELG1 repair inh inactive, DT40 TDP1 CPT inactive, Giardia kill inactive, TDP1 inh inactive and TDP1 cell noCPT inactive.
For COc1cccc(-c2cc3nc(C)cc(N4CCN(C(=O)c5ccoc5)CC4)n3n2)c1 the results were IL-1B inflam inh inactive, DT40 TDP1 CPT inconclusive and TDP1 cell noCPT 21µM.
CC(=O)c1cccc(OCC(=O)N(Cc2ccco2)c2c(N)n(Cc3ccccc3)c(=O)[nH]c2=O)c1 was read as IL-1B inflam inh inactive, ELG1 repair inh inactive, DT40 TDP1 CPT inactive, Giardia kill inactive, TDP1 inh inactive and TDP1 cell noCPT inactive.
For Cc1cccc(NC(=O)C2CCC(CNS(=O)(=O)c3ccc(Br)s3)CC2)c1 (stereo unspecified) the results were DT40 TDP1 CPT 26µM, TDP1 inh inactive and TDP1 cell noCPT 16µM.
COCOCCn1cc(CN2CCS(=O)(=O)N(Cc3ccc(-c4ccc(OC)nc4)cc3)C(C)C2=O)nn1 (stereo unspecified) was read as IL-1B inflam inh inactive, DT40 TDP1 CPT inactive and TDP1 cell noCPT inactive.
For CN(C)c1ccc(C(I)C(I)c2ccnc3ccccc23)cc1 (stereo unspecified) the results were DT40 TDP1 CPT 11.2µM and TDP1 cell noCPT 10µM.
`COc1cccc(Cn2c(=O)c(-c3ccc(Cl)cc3)nc3cnc(N4CCOCC4)nc32)c1` gave DT40 TDP1 CPT inactive and TDP1 cell noCPT inactive.
Screening CC1CCCC(C)N1C(=O)COC(=O)CSc1ccc(C(N)=O)cc1[N+](=O)[O-] (stereo unspecified) returned IL-1B inflam inh inactive, ELG1 repair inh inactive, DT40 TDP1 CPT inactive, Giardia kill inactive and TDP1 cell noCPT inactive.
`CO[C@H]1[C@H](NC(=O)c2ccsc2)c2ccccc2C12CCN(Cc1cc3ccccc3o1)CC2` gave DT40 TDP1 CPT inactive[9.04 µM] and TDP1 cell noCPT inconclusive.
`O=C(NCCOCCn1c(=O)oc2ccccc21)Nc1ccc(F)cc1` gave DT40 TDP1 CPT 16µM, TDP1 inh inactive and TDP1 cell noCPT inconclusive.
